Broadly, the AC50 is the concentration at which the activity in the assay is half-maximal.

Inconclusive results are not listed. Calls of active or inactive are those of the source. Rule for the calls, unless noted: active = hit-call score of the fitted dose curve at least 0.9, where 1 is the maximum; inactive = score below 0.9.

Assay [1] is described as follows: ACEA_ER_AUC_viability: ACEA Biosciences xCELLigence Real-Time Cell Analysis on Estrogen Receptor Agonism for Viability (AID 2283782; active = hit-call score of the fitted dose curve at least 0.9, where 1 is the maximum;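 note: continuous compound exposure with impedance area under curve over 80 h; hit means loss of impedance signal meaning reduced cell growth or viability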). The essentials:
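T-47D human breast cells in phenol red-free RPMI1640 with 10% charcoal-stripped FBS were dosed with an 8-point 1:4 dilution series from 100 uM top final concentration, in duplicate. Impedance-based growth was followed for 80 h; AUC analysed versus DMSO.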

A short description of assay [2]: STM_H9_NormalizedViability: Cytotoxicity Assessment at 120 hours in the Stemina devTOX quickPredict H9 human embryonic stem cell (hESC)-based Assay (AID 2283784; active = hit-call score of the fitted dose curve at least 0.9, where 1 is the maximum). The essentials: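 Chemicals are tested blinded on H9 human embryonic stem cells in the pluripotent state, with medium exchanged daily. After background correction, fluorescence from CellTiter-Fluor is scaled against 0.1% DMSO wells, and decreases are scored.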

Assay [3] is described as follows: CCTE_Shafer_MEA_acute_spike_number: CCTE's Neural Acute Assay for Total Number of Spikes, Shafer Lab (AID 2284008). The method, boiled down:
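Read-out is the total spike count over 40 min, expressed as percent change from each well's own pre-treatment baseline and fitted in the loss direction against DMSO. Rat cortical neurons were exposed at 0.03-40 uM on DIV 13 or 15.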

A short description of assay [4]: CCTE_Shafer_MEA_acute_firing_rate_mean: CCTE's Neural Acute Assay for Mean Firing Rate, Shafer Lab (AID 2284009).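 Note: analyzed for loss of signal so actives lower firing rate relative to DMSO.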 The method, boiled down:
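Read-out: well-mean spike rate (spikes/recording length/electrodes), % change from 40 min pre-dose baseline to 40 min with compound. Rat cortical cultures, DIV 13 or 15, 37 C; 0.03-40 uM; DMSO as negative control.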

A short description of assay [5]: CCTE_Harrill_HTTr_Viability_MCF7: CCTE's 6-hour Cell Viability Assessment for the High-Throughput Transcriptomics (HTTr) Platform, in MCF-7 cells cultured in DMEM + 10% fetal bovine serum, Harrill Lab (AID 2284010). The essentials:
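Viability measured through PI dye exclusion by high-content imaging at 6 h post-dosing.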

Assay [6] can be described thus: CCTE_Harrill_HTTr_Apoptosis_MCF7: CCTE's 6-hour Apoptosis Assessment for the High-Throughput Transcriptomics (HTTr) Platform, in MCF-7 cells cultured in DMEM + 10% fetal bovine serum, Harrill Lab (AID 2284011). The essentials:
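MCF-7 (DMEM + 10% FBS), 384-well; 8-pt dilution series, 6 h chemical exposure; caspase-3/7 activation via CellEvent Caspase 3/7 Green, HCI; bidirectional fit vs DMSO.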

Assay [7] in a line: CCTE_Shafer_MEA_acute_burst_number: CCTE's Neural Acute Assay for Single-Electrode Bursts, Shafer Lab (AID 2284013). The essentials:
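Rat cortical cultures, DIV 13/15; 40 min baseline, then 40 min with compound 0.03-40 uM, 37 C. Spikes: 300-5000 Hz band-pass, threshold 8x rms noise. Readout = % change in single-electrode bursts vs baseline, loss-of-signal fit.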

Assay [8] in a line: CCTE_Shafer_MEA_acute_burst_duration_mean: CCTE's Neural Acute Assay for Mean Burst Duration, Shafer Lab (AID 2284014).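 Note: hits are decreases in mean burst duration relative to DMSO controls.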 The method, boiled down:
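Primary rat cortical neurons on 16-electrode MEA wells, treated on DIV 13 or 15 with compound (0.03-40 uM; ≥3 wells each). 40-min baseline and 40-min exposure recordings at 37 C; percent change in mean burst duration per well versus DMSO.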

A short description of assay [9]: CCTE_Shafer_MEA_acute_per_burst_spike_number_mean: CCTE's Neural Acute Assay for Average Number of Spikes Per Burst, Shafer Lab (AID 2284015).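 Note: hits are decreases in mean spikes per burst versus baseline.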 The method, boiled down: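 We recorded spontaneous network firing of rat cortical neurons for 40 min before and 40 min during exposure to compound at 0.03-40 uM, at 37 C. Spikes were detected adaptively at 8x rms noise, and the change in average spikes per burst was fitted against DMSO.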

The nature of assay [10]: CCTE_Shafer_MEA_acute_interburst_interval_mean: CCTE's Neural Acute Assay for Mean Interburst Interval, Shafer Lab (AID 2284016).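 Note: percent change of mean interburst interval versus each well's own pre-dose baseline; curves fitted for decrease in interburst interval relative to DMSO.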 The method, boiled down: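 MEA recording of spontaneous network bursting in primary rat cortical cultures; mean interburst interval was compared before and after a 40-min compound exposure (0.03-40 uM) and expressed as percent change, relative to DMSO.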

Assay [11] is described as follows: CCTE_Shafer_MEA_acute_burst_percentage_mean: CCTE's Neural Acute Assay for Percentage of Spikes in a Burst, Shafer Lab (AID 2284017). The essentials: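 Compounds were tested at 0.03-40 uM on primary rat cortical neuron networks grown over microelectrodes, with at least three wells per compound. Spontaneous firing was recorded for 40 min before and 40 min after dosing, and the change in burst percentage was computed per well.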

Assay [12] is described as follows: CCTE_Shafer_MEA_acute_burst_percentage_std: CCTE's Neural Acute Assay for Standard Deviation of Burst Percentage, Shafer Lab (AID 2284018).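 Note: fitted in the negative direction so actives lower burst percentage SD.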 The method, boiled down:
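Primary rat cortical neurons on 16-electrode MEA wells were recorded 40 min at baseline (DIV 13 or 15), then 40 min after compound (0.03-40 uM), at 37 C. Well value is SD across electrodes of spikes-in-bursts/total spikes; endpoint is percent change, DMSO-referenced.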

Assay [13] is described as follows: CCTE_Shafer_MEA_acute_per_network_burst_spike_number_mean: CCTE's Neural Acute Assay for Average Number of Spikes in a Network Burst, Shafer Lab (AID 2284019). The method, boiled down:
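Primary rat cortical neurons on 16-electrode MEA wells, DIV 13 or 15, 37 C; 40-min baseline then 40-min recording with compound (0.03-40 uM). Spikes per network burst (total spikes/number of bursts) expressed as percent change from baseline, DMSO reference.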

Assay [14] is described as follows: CCTE_Shafer_MEA_acute_per_network_burst_spike_number_std: CCTE's Neural Acute Assay for Standard Deviation of Number of Spikes in a Network Burst, Shafer Lab (AID 2284020).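 Note: fitted for decrease in spike-number SD versus DMSO so actives lower it.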 The essentials: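 Primary rat cortical neurons on 48-well MEAs (16 electrodes/well) recorded at DIV 13 or 15: 40-min baseline, then 40 min with compound (0.03-40 uM), 37 C. Value is percent change in SD of spikes per network burst, relative to DMSO.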

A short description of assay [15]: CCTE_Shafer_MEA_acute_per_network_burst_electrodes_number_mean: CCTE's Neural Acute Assay for Mean Number of Electrodes in a Network Burst, Shafer Lab (AID 2284021).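 Note: curves fitted for decreases only so hits reduce electrodes per burst.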 The essentials: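 Primary rat cortical networks, mwMEA, 37 C. 20 min stabilization, 40 min baseline, compound 0.03-40 uM, 40 min re-record. Wells need >=10 active electrodes; percent change per well, negative fitting direction.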

The nature of assay [16]: CCTE_Shafer_MEA_acute_cross_correlation_area: CCTE's Neural Acute Assay for Area of Cross Correlation, Shafer Lab (AID 2284024).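 Note: area under pooled inter-electrode spike cross-correlation near zero lag as percent change from own baseline; curves fitted for loss of cross-correlation area so actives lower synchrony.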 The essentials: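 Plates equilibrated 20 min at 37 C, then 40 min baseline was recorded, compound was added (0.03-40 uM), and a further 40 min was recorded. Wells needed ≥10 active electrodes (≥5 spikes/min) on exposure day.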
The nature of assay [17]: CCTE_Shafer_MEA_acute_synchrony_index: CCTE's Neural Acute Assay for Synchrony, Shafer Lab (AID 2284027).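 Note: network synchrony index of spontaneous spiking in primary rat cortical neurons on MEAs; fitted for loss of signal so actives lower synchrony relative to DMSO.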 The method, boiled down: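 Spontaneous firing of mature rat cortical networks is captured extracellularly on microelectrode arrays at 37 C, with wells needing ≥10 active electrodes. Each compound (0.03-40 uM) is judged by the change in synchrony index from baseline over 40 min.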

Assay [18] is described as follows: CCTE_Shafer_MEA_acute_AB: CCTE's Alamar Blue Assay for Cytotoxicity in the Neural Acute Assay, Shafer Lab (AID 2284069; active = hit-call score of the fitted dose curve at least 0.9, where 1 is the maximum;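 note: active compounds lower the viability signal compared with DMSO wells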). The essentials: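 Cytotoxicity endpoint for acute MEA exposures of primary rat cortical neurons on day 13 or 15. Resazurin reduction is read fluorescently at 544/590 nm, with DMSO as the negative-control baseline.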
(Resazurin is reduced to fluorescent resorufin, in cell work by metabolically active cells.)

The test system of the next assay is IYD (gene 389434). The assay can be described thus: CCTE_GLTED_hIYD: CCTE's human Iodotyrosine Deiodinase (xIYD) Inhibition Assay, Great Lakes Toxicology and Ecology Division (GLTED) Lab (AID 2284317; active = hit-call score of the fitted dose curve at least 0.9, where 1 is the maximum;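 note: cell-free human IYD enzyme made in baculovirus insect cells; iodide freed from monoiodotyrosine measured by cerium arsenite color change at 420 nm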). The method, boiled down: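 First, recombinant human IYD (baculovirus-insect cells), MIT and chemical incubated 3 h. Next, iodide isolated on Dowex. Finally, Sandell-Kolthoff rate read at 420 nm, with platewise normalization to MNT and solvent controls.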

In the case of `c1cc[n+]2c(c1)-c1cccc[n+]1CC2`, the AC50 in assay [1] was 22.8 µM (active); in [2], 7.82 µM (active); in the assay on IYD (gene 389434), 11.4 µM (active). Also, the call in assay [3], in assay [4], in assay [5], in assay [6], in assay [7] and in assay [8] was inactive. Also, the call in [9], in assay [10], in assay [11], in assay [12], in [13] and in [14] was inactive. Moreover, the result in assay [15], in assay [16], in [17] and in [18] was inactive.

These data come from PubChem BioAssay (EPA / NIEHS).
